# Reference: PubChem BioAssay AID588342 (National Center for Advancing Translational Sciences (NCATS), 2011)
# The whole screen tested about 360,000 compounds, of which about 25,000 (6.9%) were called active. Another 9% or so got no clear call; they are omitted. This is one part of a sample in which actives are shown more often than they occur. Unmarked numbers belong to inactive results. Calls come from the whole dose curve; as a rule, active = well fitted inhibition curve with a large enough effect; inconclusive = small, poorly fitted or top-dose-only effect; inactive = flat fitted curve, though single readings scatter.
# Biological target: Luciferin 4-monooxygenase (Photinus pyralis) (UniProt P08659)
# Sequence (P08659 whole entry, looked up): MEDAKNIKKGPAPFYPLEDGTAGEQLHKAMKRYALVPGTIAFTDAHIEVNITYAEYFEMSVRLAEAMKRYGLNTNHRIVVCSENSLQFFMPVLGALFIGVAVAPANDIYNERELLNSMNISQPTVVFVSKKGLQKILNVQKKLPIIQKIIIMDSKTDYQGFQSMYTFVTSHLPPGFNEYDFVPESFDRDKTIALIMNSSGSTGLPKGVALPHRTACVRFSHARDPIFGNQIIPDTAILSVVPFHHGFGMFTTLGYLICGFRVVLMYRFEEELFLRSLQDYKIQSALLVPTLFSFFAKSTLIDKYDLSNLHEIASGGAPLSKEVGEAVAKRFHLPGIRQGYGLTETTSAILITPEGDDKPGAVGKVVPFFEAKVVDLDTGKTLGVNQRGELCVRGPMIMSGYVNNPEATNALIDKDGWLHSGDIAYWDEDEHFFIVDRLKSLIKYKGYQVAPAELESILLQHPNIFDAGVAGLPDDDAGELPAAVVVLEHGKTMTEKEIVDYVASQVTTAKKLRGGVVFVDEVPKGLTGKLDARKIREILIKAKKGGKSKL
# Experiment: qHTS profiling assay for firefly luciferase inhibitor/activator using purifed enzyme and Km concentrations of substrates (counterscreen for miR-21 project); note: nearly all actives have a fitted effect of over 55% in size;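 for activity change, negative = inhibition: plate controls were vehicle for no effect and reference inhibitor for full effect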
# Details: purified FLuc, luminescence inhibition; series mostly up to 57.5 µM; activity change, negative = inhibition: at the top concentration
# Text: MLPCN Grant: 1 R21 NS059478-01 (miR-21 grant) Assay Provider: NCGC NCGC Assay Overview: Firefly (Photinus pyralis) luciferase is one of the most commonly used transcriptional reporters for a number of reasons. It is considered one of the more dynamically responsive reporters -that is, responsive to changes in reporter transcription - as it requires no post-translational modifications and is enzymatically active directly after protein synthesis (Wood, 1998). Additionally, the half-life of the luciferase protein is short relative to other reporter-gene products (Wood, 1995). Whereas reporters with long half-lives potentially allow for increased signal due to accumulation of reporter-gene product, once accumulated in the cell, dynamic changes in reporter-gene expression may be difficult to detect(Fan and Wood, 2007; Almond et al., 2004). It has been shown that wild-type P. pyralis luciferase has a half-life of approximately […] hours in mammalian cells (Thompson et al., 1991). Firefly luciferase reporter-gene assays are also generally considered one of the most sensitive assay types (Wood, 1995; Wood, 1998). Although light produced in a bioluminescence reaction is of lower intensity than that produced during fluorescence emission, this is offset by little to no background light inherent to luminescent assays. Thus the luciferase reporter can be expressed at much lower levels than fluorescent proteins while still providing robust signal. # However, it was initially observed, in 1991, by Thompson et al., that compounds that resemble the substrates of firefly luciferase (FLuc) can act as competitive inhibitors of the enzyme, and that these compounds, upon interaction with luciferase in the cell, can actually stabilize the protein and increase its half-life. Accumulated intracellular FLuc protein can be measured as an increase in luminescence signal, upon addition of detection reagents (which contain high concentrations of FLuc substrates) commonly used in high-throughput screening. In cell-based reporter gene assays that use FLuc as the reporter gene to quantitate the potential influence of a given compound against the target biology, this apparent increase in luminescence can mistakenly be interpreted as identification of a compound that is active against the target of interest. This is the case for the miR-21 FLuc reporter gene assay used to identify inhibitors of the miR-21 pathway (PubChem AID 2289) - compounds of interest will inhibit miR-21 biogenesis/expression or activity, and are identified by causing an increase in luminescence, due to increased FLuc translation. However, FLuc inhibitory compounds that stabilize the FLuc protein will give an identical read-out, making it difficult to distinguish compounds that are active against the target from those active against FLuc. Previous profiling work to determine the prevalence of compounds that affect FLuc enzymatic activity (PubChem AID 411) identified that ~3% of the MLSMR library (then at ~72K) inhibited FLuc. […] Since the MLSMR had grown to ~350K compounds, and since it was expected that a significant percentage of compounds found active in the miR-21 FLuc assay would be FLuc inhibitors, the library was screened for activity against FLuc using a biochemical assay of purified FLuc and KM concentrations of FLuc substrates (D-luciferin and ATP).
# NCGC Assay Protocol Summary: Reagents: 50mM Tris acetate, pH 7.5; 10mM Mg acetate; 10uM D-luciferin (Sigma #L9504); 10uM ATP; 0.01% Tween-20; 0.05% BSA; 10nM P. pyralis luciferase (Sigma #L9506) Control compounds used were two known firefly luciferase inhibitors (compounds (2) and (5) in Auld et al., 2010), and DMSO. […]
Structure (SMILES),"activity change, negative = inhibition",Potency
CCOc1ccc(-c2cc3nc(C4CCN(C(=O)OC(C)(C)C)CC4)c(C(=O)Nc4ccc(C(=O)OC)cc4)cn3n2)cc1,-8.05%,
O=C(NCCc1c[nH]c2ccccc12)c1cc2ccccc2oc1=O,,16.9 µM (active)
Cc1c(NC(=O)C(C)OC(=O)c2cc3c4ccccc4n(C)c3s2)c(=O)n(-c2ccccc2)n1C (centres undefined),-17.6%,
COc1ccc(/C(C)=N/Nc2cc(C(F)(F)F)ccc2Cl)c(OC)c1,3.38%,
Cc1ccc(S(=O)(=O)NCCC(=O)NNC(=O)C2COc3ccccc3O2)cc1 (centres undefined),0.339%,
C/C(=N\Nc1nc(N2CCOCC2)nc(N2CCOCC2)n1)c1ccc([N+](=O)[O-])cc1,-3.17%,
COc1ccc(C(=O)CSc2nnnn2C)c(OC)c1,-3.87%,
COc1ccc(CNC(=O)CN2C(=O)NC3(CCCc4sccc43)C2=O)cc1 (centres undefined),2.42%,
CCOc1ccc(Nc2nc3c(S(=O)(=O)c4cccc(Cl)c4)nnn3c3ccsc23)cc1,-0.0358%,
CCOc1ccc(NC(=O)CC2C(=O)N(c3cccc(OC)c3)C(=O)N2C2CCCCC2)cc1 (centres undefined),-4.52%,
O=C(c1ccc(Cl)s1)N(Cc1nnc(-c2ccccc2Cl)o1)C1CC1,,19 µM (active)
CCc1nc2nc(C)cc(Nc3ccc(F)c(Cl)c3)n2n1,7.42%,
Cc1ccc(-c2cc(C(=O)N/N=C/C=C/c3ccco3)c3ccccc3n2)cc1C,,1.07 µM (active)
Cn1c(CCN2CCCCCC2)nc2cc(NC(=O)Nc3ccccc3)ccc21,,21.3 µM (active)
COC(=O)c1ccc(NS(=O)(=O)c2cc3c4c(c2)C(C)C(=O)N4CCC3)cc1 (centres undefined),-0.997%,
CN(c1ccccc1)S(=O)(=O)c1ccc(C(=O)NCCc2ccccc2)cc1,-2.94%,
COc1cccc(-c2nc3cc(C)ccc3o2)c1,,0.757 µM (active)
CCOc1c(CNCc2ccc(C(=O)O)cc2)cccc1OC,-0.885%,
CCN(c1ncnc2c1cnn2-c1ccc(C)cc1)C1CCCCC1,,2.13 µM (active)
Cc1nn(CC(=O)N2CCN(c3cccc(C(F)(F)F)c3)CC2)c(=O)c2cc3sccc3n12,-8.4%,
CC(NC(=O)COC(=O)c1ccc2c(c1)OCO2)c1ccccc1 (centres undefined),-5.33%,
CC1(C)O[C@@H]2[C@H](O1)[C@@H](CO)O[C@H]2n1c(N2CCCCC2)nc2c(N)ncnc21,-1.84%,
Cc1nc2ccc(S(=O)(=O)NC(C(=O)NCc3ccccc3Cl)C(C)C)cc2s1 (centres undefined),-1.2%,
CCC1CCCCN1S(=O)(=O)c1ccc(NC(=O)c2cc(=O)c3ccccc3o2)cc1 (centres undefined),-1.88%,
CCOC(=O)c1cnc(Nc2nc3ccccc3o2)nc1CSC(=S)N1CCCCC1,,9.53 µM (active)

Structure (SMILES),"activity change, negative = inhibition",Potency
COc1ccc(CCNC(=O)COC(=O)C2CC2C)cc1 (centres undefined),5.85%,
CCOC(=O)N1CCN(Cc2nc3cc(NC(=O)CC)ccc3n2CC)CC1,0.0734%,
COCCN(CCOC)c1nc(N)c2c(N)nc3c(c2c1C#N)CC(=O)N3Cc1ccc(Cl)cc1,3.37%,
O=C(/C=C/c1c(F)cccc1Cl)Nc1nn[nH]n1,-18%,
Cc1ccccc1NC(=O)Cn1c(=O)n(CCCCC(=O)NCc2ccccc2Cl)c(=O)c2ccccc21,-4.82%,
Cc1cc(C)c(OCC(=O)N/N=C/c2ccco2)c(C)c1,4.89%,
CCCCOC(=O)c1[nH]c(C)c(C(=O)OC)c1C,,12 µM (active)
C=Cc1ccc(Cn2c(C(=O)O)c(CNC3CCCC3)c3ccc(C)cc32)cc1,-3.1%,
O=C(O)c1ccccc1-c1ccccc1C(=O)Nc1cccc2ccccc12,-0.517%,
CCCC(=O)Nc1ccc2c(c1)nc(CCNC(=O)c1ccco1)n2C,-1.08%,
C/C(=N\NC(=O)COc1c(C)cccc1C)c1cccs1,6.97%,
CN(C)c1ccc(NC(=S)N(CCc2ccccc2)C2CC(=O)N(c3c(Cl)cccc3Cl)C2=O)cc1 (centres undefined),-2.16%,
CCOC(=O)c1cc2cc(C)ccc2[nH]1,,12 µM (active)
O=C(Nc1cccc(C(=O)NC2CC2)c1)c1ccc(F)c(S(=O)(=O)N2CCOCC2)c1,1.1%,
C/C(=C\C(=O)c1ccc(Br)cc1)N1CCCCC1,,15.1 µM (active)
Cc1ccc(OCC(=O)Nc2ccc(-c3nc4ncccc4o3)cc2)cc1,-2.22% [at 2.3 µM],
Cc1ccc2c(c1)N(C(=O)Nc1ccc(Br)cc1F)CCO2,0.456%,
NS(=O)(=O)c1ccc(NC(=O)COc2ccc(S(=O)(=O)NC3CCCCC3)cc2)cc1,-1.09%,
O=C1Nc2cc(C(=O)N3CCC(N4CCCCC4)CC3)ccc2S/C1=C\c1ccccc1,-1.4%,
CCN(CC)CCn1c(/N=C/c2cc(Br)ccc2O)nc2ccccc21,1.48%,
CC(=O)c1ccc(S(=O)(=O)N2CCN(C(=O)/C=C/c3ccc4ccccc4n3)CC2)cc1,4.51%,
CCOc1cc(C(=O)O)ccc1OCCOc1ccccc1,-1.63%,
O=C(NC1CCCCCC1)C1CCN(C(=O)c2ccc(Cl)cc2)CC1,-1.62%,
CC(=O)c1ccc(N2CCN(CC(=O)Nc3ccccc3N3CCOCC3)CC2)cc1,-9.52%,
N/C(=N\OC(=O)c1cc(-c2ccccc2)nc2ccccc12)c1ccncc1,,21.3 µM (active)

Structure (SMILES),"activity change, negative = inhibition",Potency
COc1ccc(CNc2nc(-c3ccc(Cl)cc3)nn2C(=O)c2ccccc2)cc1,-0.962%,
CC12CCC(=O)N1C(C(=O)Nc1ccc(F)c(F)c1F)CS2 (centres undefined),-0.97%,
O=C1OC2(CCCCC2)CC2=C1C1O[C@](c3ccsc3)(Cc3ccccc31)O2,-0.717% [at 11.5 µM],
Cc1cc(C)nc(Nc2ncn[nH]2)n1,-1.97%,
CCc1ccc(NC(=O)CSc2nc3c([nH]c4ccccc43)c(=O)n2-c2cccc(OC)c2)cc1,-3.31%,
NC(=O)Cc1ccc2sc(-c3ccccc3)nc2c1,,5.36 µM (active)
C/C(=N\NC(=O)Cc1ccccc1[N+](=O)[O-])c1cccnc1,,15.1 µM (active)
Oc1oc(-c2ccccc2Br)nc1/C=N/c1ccccn1,,7.57 µM (active)
O=c1c2c(ncn1Cc1ccccc1)nc1n2CCC1,3.35%,
O=C(NC(Cc1ccccc1)C(=O)N1CCCC(C(F)(F)F)C1)c1ccccc1 (centres undefined),-0.559%,
Cn1cnnc1SCC(=O)Nc1ccc(N2CCOCC2)cc1,-16.7%,
CSc1ccc(/C=N/NC(=O)c2cccc(Cl)c2)cc1,,5.36 µM (active)
COc1ccc2[nH]c(=S)cc(C)c2c1,-15.8%,
COc1ccc(N2C(=O)c3cccc4cccc(c34)C2=O)nn1,-5.3%,
S=C(NCc1cccnc1)Nc1ccc(Cl)cc1Cl,-0.282%,
CCOC(=O)c1c(NC(=O)CSc2cn(CCNC(=O)c3cccc(C(F)(F)F)c3)c3ccccc23)sc2c1CCC2,4.53%,
CCC1CCCCN1Cc1c(O)ccc2c(=O)c(Oc3ccccc3Cl)c(C(F)(F)F)oc12 (centres undefined),1.49%,
COc1ccc(CNC(=O)COC(=O)c2c(C)nn(-c3ccccc3)c2C)cc1OC,0.209%,
CCCC(=O)Nc1ccc2oc(-c3ccc(O)c(Br)c3)nc2c1,,2.39 µM (active)
Cc1ccc(-c2cn(S(=O)(=O)c3cccc([N+](=O)[O-])c3)nc2N)cc1,0.0034%,
Cc1cc2c(cc1S(=O)(=O)CCC(=O)Nc1ccc(OC(F)(F)F)cc1)OCC(=O)N2,-15.7%,
CC(C)[C@H](NC(=O)N1CCn2c1nc1ccccc12)C(=O)NCCc1ccccc1,0.834%,
CC(=O)N1CCCc2cc(S(=O)(=O)N3CCC(C(=O)NCc4ccc(C)cc4)CC3)ccc21,0.565%,
Cc1ccn2cc(-c3nonc3C)cc2c1,,26.9 µM (active)
O=C(NCc1ccccc1)C(=O)NCC(c1ccco1)S(=O)(=O)c1ccc(Cl)cc1 (centres undefined),-1.18%,

Structure (SMILES),"activity change, negative = inhibition",Potency
CC(C)(C)NS(=O)(=O)c1ccc(NC(=O)C2CCCO2)cc1 (centres undefined),-1.57%,
CS(=O)(=O)c1ccc2nc(NC(=O)C3C4C=CC(C4)C3C(=O)O)sc2c1 (centres undefined),-2.44%,
COc1ccc(-c2nc3nc(C)cc(C)n3c2Nc2c(C)cccc2C)cc1,4.68%,
COc1ccc(C2COC(=O)C2=N)c(NC(=O)c2ccccc2)c1 (centres undefined),4.01%,
OCCCN1c2ccccc2Nc2nnc(-c3ccccc3)cc21,,1.9 µM (active)
Cn1c(CC(=O)Nc2ccccc2)nnc1SCC(=O)c1ccccc1,1.04%,
O=C(NCC1CCCO1)/C(=C\c1ccco1)NC(=O)c1ccccc1 (centres undefined),-2.53%,
CC1=C(C(=O)OCc2ccc(C)cc2)C(c2ccccc2Cl)CC(=O)N1 (centres undefined),-12.5%,
Cc1cc(Br)ccc1NC(=O)Cn1cnc2sc(C)c(S(=O)(=O)N3CCN(C)CC3)c2c1=O,0.211%,
CSc1cc(C)n(-c2ccccc2C)c(=S)c1C(C)=O,-0.379%,
Cc1ccc2cc(/C=N/Nc3ccc(C(=O)O)cc3)c(Cl)nc2c1,,0.151 µM (active)
COc1ccc(-c2c(-c3cc(OC)cc(OC)c3)n(C)c3ccc(-c4ccn[nH]4)cc23)cc1,-0.353%,
Cc1cccc(NC(=O)N2CCC(CN3CCc4ccccc4C3)CC2)c1C,-0.966%,
CCOC(=O)c1cc(-c2ccccc2)n(CCC(=O)Nc2ccccc2CC)c1C,-1.81%,
CN(c1ccc(C(=O)NCCC2=CCCCC2)cc1)S(C)(=O)=O,,9.53 µM (active)
Cc1ccc(S(=O)(=O)Nc2ccc3ncccc3c2)cc1,-1.82%,
CC1=C(c2ccc(C)c(C)c2)S(=O)(=O)NC1=NCc1ccccc1Cl,1.46%,
O=C(Nc1nnc(Cc2ccccc2)s1)c1cnccn1,-20.1%,
COc1ccccc1C(=O)NC(=O)COC(=O)c1ccco1,12.2%,
O=C(CSc1nnc(CNC(=O)c2ccccc2)n1-c1ccc(F)cc1)Nc1ccccc1F,-5.85%,
Cc1ccc(C(=O)Nc2ccc(OCc3cc(=O)n4c(C)csc4n3)cc2)cc1,-1.13%,
Cc1ccc(F)cc1NC(=O)CCSc1nc(-c2ccco2)cc(C(F)(F)F)n1,-0.691%,
COc1ccc(C(=O)NC2CC2)cc1OC1CCN(Cc2cnn(C)c2)CC1,4.8%,
COC(=O)c1scc(-c2ccccc2)c1S(=O)(=O)Nc1ccccc1,-4.51%,
